Source: the supplement of paper PMC8975748
Where a name gives a salt, the structure may show the parent alone. ± gives the standard deviation of the averaged measurements.

Key:
[1] = tested on: Saccharomyces cerevisiae BY4741 SeMeCo community; assay: z-score of prototroph abundance vs DMSO median; higher = larger share of this subpopulation than in DMSO controls; details: 10 µM; 24 h; SM minimal medium; subpopulation (auxotrophy): Prototroph
Procedure, shortened: (§1)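 Scoring was based on each subpopulation's abundance, expressed as a z-score against the vehicle-well median. A Saccharomyces cerevisiae BY4741 community with four plasmids, each restoring one auxotrophy and encoding a distinct fluorescent protein, was pre-grown overnight to OD600 1.0, diluted to 0.3, and added at 70 µl to 384-well plates acoustically predosed with library drugs (10 µM final). It then grew 24 h in minimal SM medium before paraformaldehyde fixation and automated confocal microscopy, with single-auxotroph fluorescent strains setting thresholds and autofluorescence correction.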

[2] = tested on: Saccharomyces cerevisiae BY4741 SeMeCo community; assay: z-score of subpopulation abundance vs DMSO median, subpopulation auxotrophic for M; higher = larger share of this subpopulation than in DMSO controls; details: 10 µM; 24 h; SM minimal medium; subpopulation (auxotrophy): M
Procedure, shortened: as §1

[3] = tested on: Saccharomyces cerevisiae BY4741 SeMeCo community; assay: z-score of subpopulation abundance vs DMSO median, subpopulation auxotrophic for L; higher = larger share of this subpopulation than in DMSO controls; details: 10 µM; 24 h; SM minimal medium; subpopulation (auxotrophy): L
Procedure, shortened: as §1

[4] = tested on: Saccharomyces cerevisiae BY4741 SeMeCo community; assay: z-score of subpopulation abundance vs DMSO median, subpopulation auxotrophic for U; higher = larger share of this subpopulation than in DMSO controls; details: 10 µM; 24 h; SM minimal medium; subpopulation (auxotrophy): U
Procedure, shortened: as §1

[5] = tested on: Saccharomyces cerevisiae BY4741 SeMeCo community; assay: z-score of subpopulation abundance vs DMSO median, subpopulation auxotrophic for H; higher = larger share of this subpopulation than in DMSO controls; details: 10 µM; 24 h; SM minimal medium; subpopulation (auxotrophy): H
Procedure, shortened: as §1

[6] = tested on: Saccharomyces cerevisiae BY4741 SeMeCo community; assay: z-score of subpopulation abundance vs DMSO median, subpopulation auxotrophic for LU; higher = larger share of this subpopulation than in DMSO controls; details: 10 µM; 24 h; SM minimal medium; subpopulation (auxotrophy): LU
Procedure, shortened: as §1

[7] = tested on: Saccharomyces cerevisiae BY4741 SeMeCo community; assay: z-score of subpopulation abundance vs DMSO median, subpopulation auxotrophic for LM; higher = larger share of this subpopulation than in DMSO controls; details: 10 µM; 24 h; SM minimal medium; subpopulation (auxotrophy): LM
Procedure, shortened: as §1

[8] = tested on: Saccharomyces cerevisiae BY4741 SeMeCo community; assay: z-score of subpopulation abundance vs DMSO median, subpopulation auxotrophic for HM; higher = larger share of this subpopulation than in DMSO controls; details: 10 µM; 24 h; SM minimal medium; subpopulation (auxotrophy): HM
Procedure, shortened: as §1

[9] = tested on: Saccharomyces cerevisiae BY4741 SeMeCo community; assay: z-score of subpopulation abundance vs DMSO median, subpopulation auxotrophic for HU; higher = larger share of this subpopulation than in DMSO controls; details: 10 µM; 24 h; SM minimal medium; subpopulation (auxotrophy): HU
Procedure, shortened: as §1

[10] = tested on: Saccharomyces cerevisiae BY4741 SeMeCo community; assay: z-score of subpopulation abundance vs DMSO median, subpopulation auxotrophic for UM; higher = larger share of this subpopulation than in DMSO controls; details: 10 µM; 24 h; SM minimal medium; subpopulation (auxotrophy): UM
Procedure, shortened: as §1

[11] = tested on: Saccharomyces cerevisiae BY4741 SeMeCo community; assay: z-score of subpopulation abundance vs DMSO median, subpopulation auxotrophic for HL; higher = larger share of this subpopulation than in DMSO controls; details: 10 µM; 24 h; SM minimal medium; subpopulation (auxotrophy): HL
Procedure, shortened: as §1

[12] = tested on: Saccharomyces cerevisiae BY4741 SeMeCo community; assay: z-score of subpopulation abundance vs DMSO median, subpopulation auxotrophic for HLM; higher = larger share of this subpopulation than in DMSO controls; details: 10 µM; 24 h; SM minimal medium; subpopulation (auxotrophy): HLM
Procedure, shortened: as §1

[13] = tested on: Saccharomyces cerevisiae BY4741 SeMeCo community; assay: z-score of subpopulation abundance vs DMSO median, subpopulation auxotrophic for HUM; higher = larger share of this subpopulation than in DMSO controls; details: 10 µM; 24 h; SM minimal medium; subpopulation (auxotrophy): HUM
Procedure, shortened: as §1

[14] = tested on: Saccharomyces cerevisiae BY4741 SeMeCo community; assay: z-score of subpopulation abundance vs DMSO median, subpopulation auxotrophic for LUM; higher = larger share of this subpopulation than in DMSO controls; details: 10 µM; 24 h; SM minimal medium; subpopulation (auxotrophy): LUM
Procedure, shortened: as §1

[15] = tested on: Saccharomyces cerevisiae BY4741 SeMeCo community; assay: z-score of subpopulation abundance vs DMSO median, subpopulation auxotrophic for HLUM; higher = larger share of this subpopulation than in DMSO controls; details: 10 µM; 24 h; SM minimal medium; subpopulation (auxotrophy): HLUM
Procedure, shortened: as §1

[16] = tested on: Saccharomyces cerevisiae BY4741 SeMeCo community; assay: mean cell size (pixel area) (pixels); higher = larger cells; details: 10 µM; 24 h; SM minimal medium
Procedure, shortened: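 Drug was acoustically predosed into 384-well plates to a final 10 µM in SM medium, and each well received 70 µl of Saccharomyces cerevisiae BY4741 diluted to OD600 = 0.3 from an overnight preculture at OD600 = 1.0. This four-plasmid fluorescent community carries one fluorescent marker per plasmid, and each plasmid complements one auxotrophy. After 24 h, the cells were fixed with paraformaldehyde and imaged by automated confocal microscopy, and Harmony analysis yielded mean cell pixel area per well. Each value is averaged over 3 replicates. Same SeMeCo high-content imaging drug screen: Selleck FDA-approved drugs at 10 µM, 24 h in SM medium, 384-well plates, 3 replicates.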

Compound	z-score of prototroph abundance [1]	z-score of subpopulation abundance [2]	z-score of subpopulation abundance [3]	z-score of subpopulation abundance [4]	z-score of subpopulation abundance [5]	z-score of subpopulation abundance [6]	z-score of subpopulation abundance [7]	z-score of subpopulation abundance [8]	z-score of subpopulation abundance [9]	z-score of subpopulation abundance [10]	z-score of subpopulation abundance [11]	z-score of subpopulation abundance [12]	z-score of subpopulation abundance [13]	z-score of subpopulation abundance [14]	z-score of subpopulation abundance [15]	mean cell size [16]
Cc1c(-c2ccccc2)oc2c(C(=O)OCCN3CCCCC3)cccc2c1=O [Flavoxate HCl]	-0.85	0.25	0.83	0.96	-0.53	1.88	0.22	0.21	0.05	0.71	-0.37	0.18	-0.16	1.06	1.01	
C[C@H]1[C@H](NC(=O)/C(=N\OC(C)(C)C(=O)O)c2csc(N)n2)C(=O)N1S(=O)(=O)O [Aztreonam]	-0.5	0.26	0.74	-0.07	-0.29	0.39		0.36	-0.08	0.13	0.25	1.34	-0.1	0.97	0.34	12.5 ± 0.18
Cc1nnc(SCC2=C(C(=O)O)N3C(=O)[C@@H](NC(=O)Cn4cnnn4)[C@H]3SC2)s1 [Cefazolin Sodium]		0.3	0	0.46		1.43	0.26	0.05	2.2	0.25	1.09	0.22	0.08	0.5		12.24 ± 0.096
COCCCC/C(=N\OCCN)c1ccc(C(F)(F)F)cc1 [Fluvoxamine maleate]	0.26	0.23	0.54	-0.51	-0.64	-0.03	0.51	-0.09	-0.5	-0.21	-0.26	-0.76		0.15	-0.43	12.3 ± 0.13
Cc1cc(-c2ccc(/N=N/c3ccc4c(S(=O)(=O)O)cc(S(=O)(=O)O)c(N)c4c3O)c(C)c2)ccc1/N=N/c1ccc2c(S(=O)(=O)O)cc(S(=O)(=O)O)c(N)c2c1O [Evans Blue]	-9.18	-14.3	-1.65	1.78	4.9	4.41	-5.69	-7.3	10.3	-9.56	8.09	-2.86	-6.59	-5.24		13.5 ± 0.98
CN(C)[C@@H](CCOc1cccc2ccccc12)c1ccccc1 [Dapoxetine HCl]	0.05	-0.23	0.84	-0.41	-0.41	0.55	0.47			-0.35		-0.47		0.92	-0.01	12.3 ± 0.037
CCC(C)C1OC2(CCC1C)CC1CC(CC=C(C)C(OC3CC(OC)C(OC4CC(OC)C(O)C(C)O4)C(C)O3)C(C)C=CC=C3COC4C(O)C(C)=CC(C(=O)O1)C34O)O2 (stereo not drawn) [Ivermectin]	-1.61	-0.12	-0.07	0.12	1.41	-0.12	0.26	1.17	1.39	1.13	0.26	0.72	2.99	1.28	0.72	
Nc1nc2c(ncn2COC(CO)CO)c(=O)[nH]1 [Ganciclovir]	-0.25	0.43	0			-0.06		-0.15		0.96	-0.27	-0.21	0.33	-0.04	-0.89	12.4 ± 0.16
CC(=O)Oc1ccc(C(=C2CCCCC2)c2ccc(OC(C)=O)cc2)cc1 [Cyclofenil]		-1.19	-0.27	0.16	-0.22	-0.48	-1.03	-0.93	-0.3	-0.03	0.25	0.41	-0.46	-0.06	-0.2	
C=CCCCCCCCCC(=O)[O-].C=CCCCCCCCCC(=O)[O-].[Zn+2] [Zinc Undecylenate]	2.41	-3.83	-1.01	-0.17	-1.44	-1.37	-2.11	-2.65	2.38	-2.31	-0.05	-0.76		-0.54	3.48	11.6 ± 0.15
C[C@@H](c1nc(-c2ccc(C#N)cc2)cs1)[C@](O)(Cn1cncn1)c1cc(F)ccc1F [Isavuconazole]	-10.4	-1.83	-0.71	-1.5	15.6	0.81	1.61	8.09	8.91		9.84	15.5	10.4	7.48		11.95 ± 0.079
CCn1cc(C(=O)O)c(=O)c2cc(F)c(N3CCNCC3)nc21 [Enoxacin Sesquihydrate]	-0.92	0.76	-0.96	1.2	-1.49	0.91	0		0.47	1.24	-0.59	-0.85	0.88	0.36		12.2 ± 0.23
CCCc1nn(C)c2c(=O)[nH]c(-c3cc(S(=O)(=O)N4CCN(C)CC4)ccc3OCC)nc12 [Sildenafil Citrate]	0.12	0.03	-0.61	0.43	-0.22	0.51	-0.26	0.01	-0.23		-0.89	-0.32		-0.09	-0.32	12.4 ± 0.22
CC[C@@H]([C@H](C)O)n1ncn(-c2ccc(N3CCN(c4ccc(OC[C@@H]5CO[C@@](Cn6cncn6)(c6ccc(F)cc6F)C5)cc4)CC3)cc2)c1=O [Posaconazole]	-11.6	-1.66	-0.49	0.25	16.6	3.33	4.46	11.5	16.4	10.8	10.8	14.9		7.85	12.3	12.34 ± 0.068
